# “And” between values parts separate entries of the source, which are not always exact repeats. Equal entries are not always repeated. ± gives the standard deviation of the averaged measurements.
# How the values were obtained:
# DLD1 [1] = test: cell viability (CellTiter-Glo) relative to plate median (fraction of plate median); higher = more viable cells; conditions: 10 µM, treatment time 24 h
# Outline: (§1)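 Kinase inhibitor library compounds were added at a final 10 µM for 24 h to colorectal cancer cells in 384-well plates, 24 h after seeding. The cells stably expressed lentiviral TCF/Wnt firefly luciferase reporters. Firefly luciferase and CellTiterGlo luminescence came from parallel plates, and each well was normalised to its plate median (webcellHTS2, additive, untransformed), averaged over two independent replicates.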
# HCT116 [2] = test: as above; conditions: 10 µM; treatment time 24 h; reporter: TCF4/Wnt
# Outline: as §1
# SW480 [3] = test: as above; conditions: 10 µM; treatment time 24 h; reporter: 7TFP
# Outline: as §1
# DLD1 [4] = test: TCF/Wnt firefly luciferase reporter signal relative to plate median (fraction of plate median); higher = higher Wnt reporter signal; conditions: 10 µM, treatment time 24 h
# Outline: as §1
# HCT116 [5] = test: as above; conditions: 10 µM; treatment time 24 h; reporter: TCF4/Wnt
# Outline: as §1
# SW480 [6] = test: as above; conditions: 10 µM; treatment time 24 h; reporter: 7TFP
# Outline: as §1
Structure (SMILES),cell viability (DLD1 [1]; reporter: 7TFP),cell viability (DLD1 [1]; reporter: TCF4/Wnt),cell viability (HCT116 [2]),cell viability (SW480 [3]),TCF/Wnt firefly luciferase reporter signal (DLD1 [4]; reporter: 7TFP),TCF/Wnt firefly luciferase reporter signal (DLD1 [4]; reporter: TCF4/Wnt),TCF/Wnt firefly luciferase reporter signal (HCT116 [5]),TCF/Wnt firefly luciferase reporter signal (SW480 [6])
COC(=O)Nc1ccc(-c2nc(N3CCOCC3)c3cnn(C4CCN(Cc5cccnc5)CC4)c3n2)cc1,0.796 ± 0.069,0.872 ± 0.036,0.759 ± 0.059,1.055 ± 0.0071,0.372 ± 0.064,0.632 ± 0.04,0.595 ± 0.068,0.765 ± 0.066
CC(=O)NCC(=O)N1[C@@H]2CC[C@H]1c1ccc(Nc3ncc(C(F)(F)F)c(NC4CCC4)n3)cc12,0.907 ± 0.028,1.04 ± 0.08,0.256 ± 0.13,0.877 ± 0.071,0.742 ± 0.09,1.24 ± 0.092,0.149 ± 0.0021,1.21 ± 0.11
O=C(O)c1ccc2c(c1)nc(Nc1cccc(Cl)c1)c1ccncc12 [cx-4945 (Silmitasertib)],1 ± 0.057,0.955 ± 0.079,0.839 ± 0.042,1 ± 0.092,0.508 ± 0.15,0.651 ± 0.2,0.627 ± 0.36,0.612 ± 0.1
Cc1cc2c(F)c(Oc3ncnn4cc(OC[C@@H](C)OC(=O)[C@H](C)N)c(C)c34)ccc2[nH]1,1.06 ± 0.042,0.938 ± 0.052,0.981 ± 0.041,1.23 ± 0.071,1.03 ± 0.11,1.135 ± 0.0071,0.852 ± 0.16,1.28 ± 0.099
Cc1cc(Nc2nc(N[C@@H](C)c3ccc(F)cc3)c(C#N)cc2F)n[nH]1,0.875 ± 0.17,0.843 ± 0.062,0.831 ± 0.015,1.02 ± 0.035,1.14 ± 0.23,1.15 ± 0.25,1.22 ± 1.1,0.804 ± 0.38
COc1ccc2c3n(c(=NC(=O)c4cccnc4)nc2c1OC)CCN3,1.005 ± 0.0071,0.944 ± 0.026,0.958 ± 0.028,1.04 ± 0.042,0.858 ± 0.13,1.05 ± 0.1,1.12 ± 0.13,0.67 ± 0.33
CN(c1ncccc1CNc1nc(Nc2ccc3c(c2)CC(=O)N3)ncc1C(F)(F)F)S(C)(=O)=O,0.974 ± 0.19,1.06 ± 0.071,0.698 ± 0.21,1.19 ± 0.11,0.732 ± 0.28,1.66 ± 0.33,0.2 ± 0.037,0.9115 ± 0.0064
O=C1NC(=O)/C(=C/c2ccc3c(c2)OC(F)(F)O3)S1,1.285 ± 0.0071,1.09 ± 0.021,1.15 ± 0.13,0.882 ± 0.034,0.944 ± 0.35,1.06 ± 0.24,1.18 ± 0.22,1.03 ± 0.21
COc1ccc(-c2ccc3c(N4CCOCC4)nc(N4C[C@@H](C)O[C@@H](C)C4)nc3n2)cc1CO,0.938 ± 0.074,0.878 ± 0.041,0.842 ± 0.076,1.18 ± 0.021,0.392 ± 0.059,0.597 ± 0.019,0.432 ± 0.24,0.812 ± 0.29
O=C(c1ccc(/C=C/c2n[nH]c3ccccc23)cc1)N1CCNCC1,1.16 ± 0.021,1.14 ± 0.071,0.944 ± 0.093,1.09 ± 0.035,1.26 ± 0.6,1.46 ± 0.65,1.45 ± 0.45,1.53 ± 0.2
Cc1[nH]c(/C=C2\C(=O)Nc3ccc(S(=O)(=O)N(C)c4cccc(Cl)c4)cc32)c(C)c1C(=O)N1CCN(C)CC1,1.13,1.04 ± 0.066,1.09 ± 0.13,1.06 ± 0.11,0.858 ± 0.37,0.954 ± 0.14,0.756 ± 0.098,0.964 ± 0.065
C[C@@H]1CCN(C(=O)CC#N)C[C@@H]1N(C)c1ncnc2[nH]ccc12,1.02 and 1.09,1.07 and 1.1,1.21 and 1.14,0.9 and 0.972,1.06 and 1.04,0.874 and 0.875,1.18 and 1.36,0.736 and 0.979
Cc1[nH]nc2ccc(-c3cncc(OC[C@@H](N)Cc4ccccc4)c3)cc12,1.02 ± 0.18,1.17 ± 0.05,0.755 ± 0.036,1.19 ± 0.099,0.51 ± 0.029,0.189 ± 0.021,0.196 ± 0.047,0.822 ± 0.042
N#CC(=C(/N)Sc1ccccc1N)/C(C#N)=C(\N)Sc1ccccc1N,1.08 ± 0.064,1.003 ± 0.0099,0.938 ± 0.043,1.06 ± 0.05,1.73 ± 0.11,1.27 ± 0.064,0.95 ± 0.071,1.59 ± 0.16
COc1cc2nccc(Oc3ccc(NC(=O)C4(C(=O)Nc5ccc(F)cc5)CC4)cc3)c2cc1OC [XL-184 free base (Cabozantinib)],1 ± 0.08,1.02 ± 0.05,1.095 ± 0.0071,0.9465 ± 0.0035,1.14 ± 0.14,0.846 ± 0.078,1.05 ± 0.23,1.03 ± 0.1
CS(=O)(=O)CCNCc1ccc(-c2ccc3ncnc(Nc4ccc(OCc5cccc(F)c5)c(Cl)c4)c3c2)o1 [Lapatinib Ditosylate (Tykerb)],1.06 ± 0.078,1.02 ± 0.03,0.972 ± 0.04,0.913 ± 0.035,1.27 ± 0.078,1.1 ± 0.042,1.25 ± 0.18,1.16 ± 0.057
CC(C)(C)c1cnc(CSc2cnc(NC(=O)C3CCNCC3)s2)o1,1.09 ± 0.12,1.06 ± 0.23,0.786 ± 0.17,1.3 ± 0.099,0.462 ± 0.047,1.06 ± 0.92,0.228 ± 0.0071,0.84 ± 0.025
CNC(=O)c1cc(Oc2ccc(NC(=O)Nc3cc(C(C)(C)C)nn3-c3ccc4ncccc4c3)c(F)c2)ccn1 [DCC-2036 (Rebastinib)],1.1 ± 0.13,1.265 ± 0.0071,0.985 ± 0.035,1.08 ± 0.099,0.817 ± 0.021,0.755 ± 0.047,0.895 ± 0.2,0.746 ± 0.06
Clc1ccc(C2(c3ccc(-c4cn[nH]c4)cc3)CCNCC2)cc1,1.01 ± 0.025,1.08 ± 0.028,1.03 ± 0.13,1.15 ± 0.057,1.13 ± 0.13,0.883 ± 0.11,0.871 ± 0.024,1.33 ± 0.021
O=C(O)c1ccc(Nc2ncc3c(n2)-c2ccc(Cl)cc2C(c2c(F)cccc2F)=NC3)cc1,1.06 ± 0.028,0.993 ± 0.067,0.982 ± 0.0042,1.01 ± 0.055,1.1 ± 0.19,1.11 ± 0.042,1.375 ± 0.0071,0.9575 ± 0.00071
CN(C[C@@H]1COCCO1)S(=O)(=O)Nc1ccc2ccc3ncc(-c4cnn(C)c4)cc3c(=O)c2c1,0.907 ± 0.053,0.888 ± 0.044,0.926 ± 0.15,0.9835 ± 0.0064,0.96 ± 0.1,1.07 ± 0.035,0.972 ± 0.39,1.02 ± 0.36

# Reference: the supplement of paper PMC6522484
